IL2 activator: IL-2 activation | IL-2 activation reporter assay, cell-based qHTS; stimulated with anti-CD3/CD4/CD28 beads; in transgenic mouse T cells | activation, % (series mostly up to about 46 µM) | hit rate 0.065% among 360,000 | AID 652025; in the data active = activation above about 50%; inconclusive = mostly about 30% to 49%
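Readout is EGFP and DsRed signal by fluorescent plate cytometry after 18 h at 37 degrees C. Transgenic mouse T cells (750/well) received compound for 60 min before bead stimulation (anti-CD3, anti-CD4, anti-CD28); memory T cells served as non-tolerant control.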
p53 reactivation: mutant p53 re-activation in reporter cells. H1299 p53-A138V BP100-luciferase reporter, luminescence, 24 h. Potency, µM (highest dose often 92.2 µM), hits mostly activators. hit rate 0.063% among 320,000. AID 504706; note: nearly all actives have a fitted effect of over 45% in size
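H1299 (p53-null), stable ts p53-A138V + BP100-Luc; 1000 cells/well, Opti-MEM/10% FBS; cpd 4 pt, 1:5; 24 h, 37 deg C, 5% CO2; detection reagent 10 min RT; luminescence.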
uPA generation: blocks generation of uPA at the cell surface; hit rate 0.31% among 330,000; AID 540303; cell surface uPA generation assay, qHTS; Potency, µM (top dose mostly 38.3 µM), most hits filed as inhibitors; active = well fitted inhibition curve with a large enough effect; inconclusive = small, poorly fitted or top-dose-only effect; inactive = no such curve, though single readings can be large or run the other way; tested in mouse RAW 264.7 cells; note: nearly all actives have a fitted effect of over 55% in size
BRCA1 expr up: BRCA1 expression activation | hit rate 1.1% among 380,000 | Potency, µM (top dose mostly 46.1 µM), hits mostly activators | MCF7-BRCA1-FFLuc reporter, luminescence, 48 h; response scale: scaled: vehicle 0%, 10 µM genistein 100% | AID 624202; note: nearly all actives have a fitted effect of over 80% in size
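Activators of BRCA1 expression were detected as increased firefly luciferase luminescence in engineered MCF7 cells after 48 h compound incubation. Signals were scaled to genistein 10 microM as full activation.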
TCR activator: activators of T cell receptors | primary human leukocytes, anti-CD3, IL-2 HTRF, 48 h | Potency, µM (series often up to 9.22 µM), usual class: activators | 330,000 tested, under 10 active | AID 504894
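Activity was scored as IL-2 release from primary human leukocytes given only a TCR signal (a-CD3 beads) plus compound for 48 hr. Detection used a two-antibody HTRF format read at 665nm.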
Each line names hits and unclear results; the compound was inactive in the other large screens. Only some compounds are listed: those with a hit (about 1.4% of all), similar ones and a draw of the others. Unless noted, calls come from the whole dose curve; as a rule, active = well fitted curve in the direction sought with a large enough effect; inconclusive = small, poorly fitted or top-dose-only effect, or another doubt; inactive = no such curve, though single readings can be large; an effect the other way counts as inactive or inconclusive.

COc1ccc(-c2coc3cc(OC(C)=O)c(OC)cc3c2=O)cc1	p53 reactivation inconclusive, uPA generation inconclusive, BRCA1 expr up 10µM
COc1ccc2cc3cc(C(=O)Nc4ccccc4C)oc3nc2c1	none (no result: IL2 activator, p53 reactivation, uPA generation, TCR activator)
Cc1ccc(CNC(=O)CSCc2cccc(F)c2)cc1	BRCA1 expr up inconclusive
O=S(=O)(c1cccc(-c2nc3ccccc3s2)c1)N1CCCC1	p53 reactivation inconclusive (no result: uPA generation)
CCn1cc2nc(SCC(=O)Nc3ccccc3C(F)(F)F)n(Cc3ccc(C)cc3)c(=O)c2n1	none (no result: IL2 activator, p53 reactivation, uPA generation, TCR activator)
O=C(NOCc1ccccc1)c1ccccc1	p53 reactivation inconclusive, uPA generation inconclusive, BRCA1 expr up 1.26µM
O=c1cc(-c2ccccc2)nc2nc(-c3ccccc3)[nH]n12	p53 reactivation 32µM
COc1ccccc1/C=C/C1(C(=O)NC2CCCC2)CC(=O)N1c1ccccc1 (centres undefined)	uPA generation 2.82µM
COc1ccc(C(=O)Nc2cccc(-c3ccc(N4CCOCC4)nn3)c2)cc1OC	none
COc1ccccc1CNC(=O)Cc1ccccc1	BRCA1 expr up 11.2µM
CCC(=O)Nc1ccc2c(c1)ncn2-c1ccc(C)cc1	BRCA1 expr up 2µM
O=C(CSC1=Nc2ccccc2N=C(c2ccc(F)cc2)C1)Nc1cc(F)ccc1F	none (no result: IL2 activator, p53 reactivation, uPA generation, TCR activator)
CC(C)(C)N1CC(C(=O)Nc2ccc(S(=O)(=O)N3CCCCC3)cc2)CC1=O (centres undefined)	none
COc1ccc(/C=N/NC(=O)CCSc2nc3ccccc3s2)cc1	uPA generation 3.98µM
CCOC(=O)c1csc(NC(=O)c2ccccc2)n1	p53 reactivation inconclusive, BRCA1 expr up 4µM
COc1ccc2c(c1)CCc1c(C(=O)NCc3ccco3)noc1-2	p53 reactivation inconclusive, BRCA1 expr up 6.31µM (no result: uPA generation)
CCC[n+]1c(/C=C/c2c(OC)cc(OC)cc2OC)ccc2ccccc21	none (no result: IL2 activator, p53 reactivation, uPA generation, TCR activator)
CCn1c(=O)cc(SCC(=O)NCCc2ccc(OC)cc2OC)c2ccccc21	none (no result: IL2 activator, p53 reactivation, uPA generation, TCR activator)
COc1ccc(-c2noc(CCC(=O)NCc3ccc(OC)cc3OC)n2)cc1	none (no result: IL2 activator, p53 reactivation, uPA generation, TCR activator)
COc1cc2c(cc1OC)CN(c1ccc(C(F)(F)F)cn1)CC2	BRCA1 expr up 13µM
Cc1cc(C(=O)Nc2ccc3ccccc3c2)c(C)o1	p53 reactivation 25µM, BRCA1 expr up inconclusive
C=CCOC(=O)C(C#N)c1nc2ccccc2nc1N1CCN(Cc2ccccc2)CC1 (centres undefined)	none
Cc1cc(Br)ccc1NC(=O)COC(=O)c1ccccc1OCC(N)=O	none (no result: IL2 activator, p53 reactivation, uPA generation, TCR activator)
Cc1ccc(-c2cc(N)n3nc(-c4ccc(C)cc4)cc3n2)cc1	none
COc1ccc(Nc2nc3ccc(OC)cc3s2)cc1	BRCA1 expr up 7.94µM
Cc1ccc(-c2nc(C(Cl)Cl)c3ccccc3n2)cc1	uPA generation 1µM
CC(=O)Nc1cccc(NC(=O)c2ccc(COc3ccccc3)cc2)c1	p53 reactivation inconclusive, BRCA1 expr up 2.24µM
O=[N+]([O-])c1ccc(O/N=[N+](\[O-])N2CCCC2)c([N+](=O)[O-])c1	none (no result: IL2 activator, p53 reactivation, uPA generation, TCR activator)
O=C1/C(=C/c2ccc([N+](=O)[O-])cc2)CCc2ccccc21	p53 reactivation 11.2µM (no result: IL2 activator, uPA generation, BRCA1 expr up, TCR activator)
Cc1ccccc1Cn1cc(S(=O)(=O)c2ccc(F)cc2)c(=O)c2cc3c(cc21)OCO3	none (no result: IL2 activator, p53 reactivation, uPA generation, TCR activator)
Cc1ccc(C(=O)NCCSC(C)(C)C)cc1	none
CCOc1ccc(S(=O)(=O)N2CCOCC2)cc1NC(=O)CSCc1ccc(C)cc1	uPA generation 2.51µM (no result: TCR activator)
Cc1cc(C)c(NC(=O)c2ccc(S(=O)(=O)N(C)C)cc2)c(C)n1	none
COc1ccc(C2Nc3ccc(NC(C)=O)cc3C(=O)N2Cc2cccc(Cl)c2)cc1COc1ccc(NC(C)=O)cc1 (centres undefined)	none (no result: IL2 activator, p53 reactivation, uPA generation, TCR activator)
CC1CCC2(CC1)Nc1ccccc1C(=O)N2c1ccccc1 (centres undefined)	BRCA1 expr up inconclusive
O=C(Nc1nc(-c2ccc3c(c2)OCO3)cs1)C1CC1	p53 reactivation inconclusive, uPA generation inconclusive, BRCA1 expr up 4.5µM
Cc1nn(C(=O)c2ccc(Br)cc2)c(C)c1S(=O)(=O)N1CCOCC1	none (no result: IL2 activator, p53 reactivation, uPA generation, TCR activator)
Cc1ccc(C(=O)Nc2nc(-c3ccccn3)cs2)s1	p53 reactivation inconclusive, uPA generation 4.5µM
O=C(Cn1cnc2ccccc2c1=O)NCCC(=O)Nc1ccc2c(c1)OCCO2	none
Cc1ccc(NC(=O)NCCOCCn2c(=O)oc3ccccc32)c(C)c1	none (no result: IL2 activator, p53 reactivation, uPA generation, TCR activator)
CSc1nc2ccc3nc(NC(=O)c4cccs4)sc3c2s1	p53 reactivation inconclusive, BRCA1 expr up 8.91µM
CC(=O)Nc1cccc(OCc2ccc([N+](=O)[O-])cc2)c1	BRCA1 expr up 11.2µM (no result: p53 reactivation, uPA generation, TCR activator)
Cc1ccc(C(=O)c2c3ccc([N+](=O)[O-])cc3[n+]([O-])n2CCCN)cc1	p53 reactivation inconclusive, uPA generation 0.63µM
O=C(Nc1nsc(-c2ccccc2)n1)c1ccc(F)cc1	uPA generation inconclusive, BRCA1 expr up 11.2µM
CCOc1ccc(C(=O)COC(=O)C2COc3ccccc3O2)cc1 (centres undefined)	p53 reactivation inconclusive
